From PubChem BioAssay AID1159580 (chemical genetic matrix, 2015)
“And” between values parts separate entries of the source, which are not always exact repeats. Equal entries are not always repeated. Out of some 5,500 compounds screened, about 2,000 (36%) were called active. Another 18% or so got no clear call; they are omitted. No stated cut-off is given here; in the data, active means normalized growth mostly below about 0.91 (no sharp cut-off); inconclusive means no clear call, values can overlap the other calls; inactive means mostly above about 0.92. The list shows a part of the results.

Assay: chemical genetic growth profiling, strain panel (AID 1159580);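 further: tested at 20 µM; growth read once vehicle control cultures reached saturation at 30 °C; 1 = growth at the plate median or of vehicle wells; lower values mean less growth of the strain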
Details: S. cerevisiae deletion strains, growth OD

Measured: normalized growth

Cc1cccc(C)c1NC1=NCCCS1
inactive: locus YAL013W, strain DEP1, active compounds read low 0.999 | locus YAL021C, strain ccr4, active compounds read low 1.03 | locus YAL026C, strain drs2, active compounds read low 0.986 | locus YAL030W, strain snc1, active compounds read low 1 | locus YAL040C, strain CLN3, active compounds read low 0.978 | locus YBL061C, strain skt5, active compounds read low 1 | locus YBR009C, strain hhf1, active compounds read low 1.02 | locus YBR021W, strain FUR4, active compounds read low 0.99 | locus YBR023C, strain chs3, active compounds read low 1.02 | locus YBR171W, strain sec66, active compounds read low 1.02 | locus YBR229C, strain ROT2, active compounds read low 1 | locus YBR231C, strain swc5, active compounds read low 0.997 | locus YBR279W, strain paf1, active compounds read low 1 | locus YCL011C, strain gbp2, active compounds read low 1.02 | locus YCL016C, strain dcc1, active compounds read low 1 | locus YCL029C, strain bik1, active compounds read low 0.974 | locus YCL061C, strain MRC1 (second series), active compounds read low 1.01 | locus YCL061C, strain MRC1, active compounds read low 1 | locus YCL069W, strain vba3, active compounds read low 1 | locus YCR088W, strain abp1, active compounds read low 1 | locus YDL005C, strain med2, active compounds read low 0.995 | locus YDL035C, strain GPR1, active compounds read low 0.979 | locus YDL040C, strain nat1, active compounds read low 1 | locus YDL074C, strain BRE1, active compounds read low 1.03 | locus YDL101C, strain DUN1, active compounds read low 1 | locus YDL134C, strain PPH21, active compounds read low 0.982 | locus YDL185W, strain tfp1, active compounds read low 0.947 | locus YDL192W, strain arf1, active compounds read low 0.987 | locus YDR001C, strain nth1, active compounds read low 1.01 | locus YDR069C, strain doa4, active compounds read low 1.02 | locus YDR101C, strain arx1, active compounds read low 0.995 | locus YDR137W, strain rgp1, active compounds read low 1 | locus YDR150W, strain NUM1, active compounds read low 0.996 and 1.01 | locus YDR159W, strain sac3, active compounds read low 0.991 | locus YDR162C, strain NBP2, active compounds read low 0.97 | locus YDR195W, strain ref2 0.977 | locus YDR297W, strain sur2, active compounds read low 1.01 | locus YDR318W, strain mcm21, active compounds read low 0.972 | locus YDR334W, strain swr1, active compounds read low 1.01 | locus YDR335W, strain msn5, active compounds read low 1.01 | locus YDR363W, strain ESC2, active compounds read low 1.02 | locus YDR388W, active compounds read low 0.994 | locus YDR392W, strain spt3, active compounds read low 1.01 | locus YDR502C, strain sam2, active compounds read low 0.991 | locus YEL003W, strain gim4, active compounds read low 1.01 | locus YEL037C, strain rad23, active compounds read low 1.01 | locus YEL061C, strain CIN8 (second series), active compounds read low 1.01 | locus YEL061C, strain CIN8, active compounds read low 1 | locus YER002W, strain NOP16, active compounds read low 1.01 | locus YER015W, strain faa2, active compounds read low 1.01 | locus YER016W, strain bim1, active compounds read low 1.01 | locus YER110C, active compounds read low 0.976 | locus YER111C, strain swi4, active compounds read low 1.01 | locus YER155C, strain BEM2 (second series), active compounds read low 1.01 | locus YER155C, strain BEM2, active compounds read low 0.995 | locus YER167W, strain BCK2, active compounds read low 0.99 | locus YFR010W, strain ubp6, active compounds read low 1.02 | locus YGL078C, strain dbp3, active compounds read low 0.983 | locus YGL086W, strain mad1, active compounds read low 0.998 | locus YGL167C, strain pmr1, active compounds read low 1.01 | locus YGL173C, strain kem1, active compounds read low 1.01 | locus YGL227W, strain vid30, active compounds read low 1 | locus YGL240W, strain doc1, active compounds read low 0.992 | locus YGL248W, strain PDE1, active compounds read low 1.01 | locus YGL253W, strain hxk2, active compounds read low 1.01 | locus YGR135W, strain pre9, active compounds read low 0.967 | locus YGR229C, strain SMI1, active compounds read low 0.996 | locus YGR252W, strain gcn5, active compounds read low 1 | locus YHR013C, strain ard1, active compounds read low 1.01 | locus YHR027C, strain rpn1, active compounds read low 0.992 | locus YHR030C, strain SLT2, active compounds read low 0.995 and 1.02 | locus YHR079C, strain IRE1 (second series), active compounds read low 0.981 | locus YHR079C, strain IRE1, active compounds read low 1.04 | locus YHR094C, strain hxt1, active compounds read low 0.989 | locus YHR129C, strain ARP1, active compounds read low 0.988 | locus YHR142W, strain chs7, active compounds read low 1.01 | locus YHR200W, strain rpn10, active compounds read low 0.96 | locus YIL066C, strain RNR3, active compounds read low 1 | locus YIL073C, strain SPO22, active compounds read low 0.86 | locus YIL125W, strain kgd1, active compounds read low 0.987 | locus YIR030C, strain dcg1, active compounds read low 0.975 | locus YJL092W, strain hpr5, active compounds read low 1 | locus YJL095W, strain BCK1 (second series), active compounds read low 1 | locus YJL095W, strain BCK1, active compounds read low 1.03 and 1.04 | locus YJL115W, strain asf1, active compounds read low 1.01 | locus YJL129C, strain trk1, active compounds read low 1 | locus YJL134W, strain LCB3, active compounds read low 0.994 | locus YJL154C, strain vps35, active compounds read low 1.01 | locus YJL164C, strain tpk1, active compounds read low 1.01 | locus YJL166W, strain qcr8, active compounds read low 1.01 | locus YJL168C, strain set2, active compounds read low 0.99 | locus YJL187C, strain SWE1 (second series), active compounds read low 1.03 | locus YJR043C, strain POL32, active compounds read low 1.02 | locus YJR066W, strain TOR1, active compounds read low 0.955
